# PubChem BioAssay
# The source made the active and inactive calls. Unless noted, the rule behind the calls is not given here.
# Experiments:
# [1] = A549 cell viability effects, profiling panel, calcein-AM fluorescence, 48 h, basal (AID 1162); details: higher = more signal; note: test concentration not given here
# [2] = adipocyte viability effects, profiling panel, cell-based, 3T3-L1 adipocytes, calcein-AM fluorescence, 48 h, basal (AID 1163); details: 3T3-L1 adipocytes viability, higher = more signal; note: test concentration not given here
# [3] = HepG2 cell viability effects, profiling panel, calcein-AM fluorescence, 48 h, basal (AID 1164); details: higher = more signal; note: test concentration not given here
# [4] = MM1S cell viability effects, profiling panel, calcein-AM fluorescence, 48 h, basal (AID 1165); details: higher = more signal;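 note: viability of MM1S multiple myeloma cells under basal unstimulated conditions; test concentration not given here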
# [5] = basal RPMI8226 viability, no added stimulus, profiling panel, cell-based, calcein-AM fluorescence, 48 h, PK04 Diversity Set (AID 1166); details: RPMI8226 myeloma viability, higher = more signal;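 note: cells grown under basal conditions without added stimulus; test concentration not given here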
# [6] = basal HepG2 mitochondrial membrane potential changes, profiling panel, cell-based, JC-1 fluorescence, 24 h, 100 nL compound (AID 1167); details: higher = more signal; note: test concentration not given here
# [7] = basal 3T3-L1 adipocyte mitochondrial potential changes, profiling panel, cell-based, JC-1 fluorescence, 3T3-L1 adipocytes, 24 h, 100 nL compound (AID 1168); details: JC-1 mitochondrial fluorescence, higher = more signal, called active from +8 up or from −8 down; note: test concentration not given here
# [8] = basal RPMI8226 mitochondrial membrane potential changes, profiling panel, cell-based, JC-1 fluorescence, 24 h, 100 nL compound (AID 1169); details: RPMI8226 myeloma, JC-1 mitochondrial potential fluorescence, higher = more signal; note: test concentration not given here
# [9] = basal MM1S mitochondrial membrane potential changes, profiling panel, cell-based, JC-1 fluorescence, 24 h, 100 nL compound (AID 1170); details: higher = more signal; note: test concentration not given here
# [10] = A549 lung cancer cell viability effects, profiling panel, resazurin fluorescence, 24 h, PK04 Diversity Set (AID 1171); details: higher = more signal, called active from +8 up or from −8 down; note: test concentration not given here
# [11] = HepG2 liver cancer cell viability effects, profiling panel, resazurin fluorescence, 24 h, PK04 Diversity Set (AID 1172); details: higher = more signal; note: test concentration not given here
# [12] = basal S. cerevisiae growth modulation, no modifier, primary screen, OD600, strain BY4716, 24 h, basal condition (AID 1173); details: OD600, 24 h, higher = more signal, called active from +8 up or from −8 down
# [13] = MM1S myeloma cell viability, profiling panel, resazurin fluorescence, basal, 24 h, PK04 Diversity Set (AID 1174); details: higher = more signal, called active from +8 up or from −8 down;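 note: MM1S multiple myeloma cell line; test concentration not given here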
# [14] = molecular target: Dihydroorotate dehydrogenase (quinone), mitochondrial (Plasmodium falciparum (isolate 3D7)) (UniProt Q08210); experiment: PfDHODH enzyme inhibitors, primary screen, biochemical, C-terminal His tag, absorbance 600 nm (AID 1175); details: DCIP absorbance 600 nm, higher = more signal, called active from +8 up or from −8 down;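 note: recombinant parasite enzyme with a five histidine tag at its C terminus; test concentration not given here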
# [15] = P. aeruginosa biofilm formation inhibitors, primary screen, strain PAO1, LB-PBS medium, absorbance 600 nm (AID 1176); note: test concentration not given here; details: P. aeruginosa PAO1 growth/biofilm, A600, 12 h; higher = more signal
# [16] = S. cerevisiae RM11-1a growth modifiers, primary screen, strain RM11-1a, OD600, basal, 24 h (AID 1177); details: OD600, 24 h, higher = more signal, called active from +8 up or from −8 down;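 note: cultures grown under basal conditions with no added stressor; test concentration not given here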
# [17] = E. coli acrAB mutant growth effects, primary screen, E. coli filamentation inducers, strain DRC39, OD650, 24 h (AID 1178); details: higher = more signal, called active from +8 up or from −8 down;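 note: growth measured as culture turbidity by optical density at 650 nm; test concentration not given here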
# [18] = E. coli acrAB mutant growth effects, primary screen, E. coli filamentation inducers, strain DRC39, OD650, 48 h (AID 1179);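 note: screen aims at cell division blockers that make cells filament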; details: E. coli DRC39 delta-acrAB growth, higher = more signal, called active from +8 up or from −8 down
# [19] = RPMI8226 myeloma cell viability, profiling panel, resazurin fluorescence, basal, 24 h, PK04 Diversity Set (AID 1180); details: higher = more signal;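 note: RPMI8826 multiple myeloma cell line at 5000 cells per well; test concentration not given here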
# [20] = molecular target: E3 ubiquitin-protein ligase XIAP (Homo sapiens) (UniProt P98170); experiment: XIAP binders, primary screen, biophysical, small-molecule microarray, fluorescence 635 nm (AID 1181); details: small-molecule microarray binding, higher = more signal;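 note: score merges 667 nm emission and signal to noise over triplicate slides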
# Chain of E3 ubiquitin-protein ligase XIAP (Homo sapiens) (P98170 whole entry, looked up): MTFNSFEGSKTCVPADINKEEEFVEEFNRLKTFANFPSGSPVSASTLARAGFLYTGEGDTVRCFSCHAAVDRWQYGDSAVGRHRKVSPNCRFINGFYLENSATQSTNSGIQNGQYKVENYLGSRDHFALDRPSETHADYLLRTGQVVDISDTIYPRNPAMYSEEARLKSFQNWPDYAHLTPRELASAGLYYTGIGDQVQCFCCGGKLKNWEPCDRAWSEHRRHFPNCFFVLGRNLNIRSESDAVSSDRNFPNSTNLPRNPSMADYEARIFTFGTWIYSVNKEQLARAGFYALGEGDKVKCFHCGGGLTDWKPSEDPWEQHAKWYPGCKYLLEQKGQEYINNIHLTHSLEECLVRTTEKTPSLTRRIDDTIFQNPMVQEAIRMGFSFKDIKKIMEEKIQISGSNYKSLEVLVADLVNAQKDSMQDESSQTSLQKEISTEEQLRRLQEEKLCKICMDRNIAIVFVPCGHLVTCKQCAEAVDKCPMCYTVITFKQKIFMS
# Chain of Dihydroorotate dehydrogenase (quinone), mitochondrial (Plasmodium falciparum (isolate 3D7)) (Q08210 whole entry, looked up): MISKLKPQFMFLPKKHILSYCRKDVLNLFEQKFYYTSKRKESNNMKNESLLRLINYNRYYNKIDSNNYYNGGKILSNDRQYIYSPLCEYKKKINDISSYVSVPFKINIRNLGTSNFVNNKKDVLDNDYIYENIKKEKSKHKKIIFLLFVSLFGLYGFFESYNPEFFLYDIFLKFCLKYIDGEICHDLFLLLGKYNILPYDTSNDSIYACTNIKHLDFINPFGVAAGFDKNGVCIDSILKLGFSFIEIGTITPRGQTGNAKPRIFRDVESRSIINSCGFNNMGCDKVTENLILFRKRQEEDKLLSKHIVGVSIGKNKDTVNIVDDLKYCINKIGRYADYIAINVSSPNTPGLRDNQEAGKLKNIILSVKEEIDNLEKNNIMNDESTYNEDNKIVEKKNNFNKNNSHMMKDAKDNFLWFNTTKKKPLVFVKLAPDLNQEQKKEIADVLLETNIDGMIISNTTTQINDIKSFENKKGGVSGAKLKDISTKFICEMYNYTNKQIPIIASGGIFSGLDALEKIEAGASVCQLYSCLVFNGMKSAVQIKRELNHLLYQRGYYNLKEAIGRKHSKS
Compound,z-score [1],z-score [2],z-score [3],z-score [4],z-score [5],z-score [6],z-score [7],z-score [8],z-score [9],z-score [10],z-score [11],z-score [12],z-score [13],composite z-score [14],z-score [15],z-score [16],z-score [17],z-score [18],z-score [19],composite z-score [20]
CC(C)=NO[C@H](C)c1cn([C@H](CO)Cc2ccccc2)nn1,0.373,0.232,-0.121,-0.0735,-0.33,-0.312,-0.41 (inactive),0.155,1.11,0.268 (inactive),0.0622,-0.489 (inactive),-0.11 (inactive),-0.784 (inactive),0.204 (inactive),-0.493 (inactive),0.517 (inactive),-1.91 (inactive),0.672,-0.0538
CC(=O)OC[C@H]1OC(ON=CC[C@@H]2C=C[C@H](OC(C)=O)[C@@H](COC(C)=O)O2)[C@H](OC(C)=O)[C@@H](OC(C)=O)[C@@H]1OC(C)=O (stereo not given in full),-0.49,-0.403,-1.12,-0.092,-0.878,0.0783,-2.76 (inactive),-0.796,0.23,0.103 (inactive),0.186,0.352 (inactive),-0.919 (inactive),-0.753 (inactive),-0.0903 (inactive),-0.618 (inactive),0.938 (inactive),0.583 (inactive),0.169,0.0982
C[C@H]1COC(=O)[C@@H]2CCCN2C(=O)[C@@H](C)COC(=O)[C@H](Cc2ccccc2)NC1=O,-0.398,-0.501,-0.501,0.119,-0.364,0.278,-0.906 (inactive),-0.287,-0.825,0.264 (inactive),0.409,0.0852 (inactive),-0.208 (inactive),-0.926 (inactive),-0.348 (inactive),-0.231 (inactive),0.0861 (inactive),0.503 (inactive),0.586,1.05
COC(=O)C1=C(C)N(Cc2ccccc2)[C@]23O[C@](C(=O)OC)(C(=O)N2[C@@H]1c1ccccc1)C(C(=O)OC)=C3C(=O)OC,-0.321,1.48,0.0331,-1.45,-3.2,0.483,0.725 (inactive),-0.256,-0.239,-0.645 (inactive),-0.0934,-1.32 (inactive),1.08 (inactive),-2.7 (inactive),-0.965 (inactive),-0.511 (inactive),-0.907 (inactive),-1.26 (inactive),0.345,-0.254
C=Cc1ccc([C@H]2N[C@H](C(=O)O)CC[C@@H]2C)cc1,-0.241,-0.173,0.453,-0.568,-1.15,0.547,0.0233 (inactive),0.239,0.43,-0.439 (inactive),-0.869,-0.366 (inactive),-0.601 (inactive),-0.13 (inactive),-0.54 (inactive),-0.649 (inactive),0.505 (inactive),0.296 (inactive),-0.845,-0.168
COC(=O)NCC=Cc1nc(CCCO)co1,0.206,-0.683,0.392,0.225,0.0204,-0.64,0.331 (inactive),-0.0369,-0.606,-0.238 (inactive),-0.0091,0.41 (inactive),-0.295 (inactive),-0.706 (inactive),-0.245 (inactive),0.414 (inactive),0.107 (inactive),0.438 (inactive),-0.626,-0.117
CC(C)CCN1CCc2nc(COc3ccccc3)c3c(c2C1)CO[C@@H](C)C3,-0.304,-0.225,0.665,0.246,-0.396,1.66,-0.000112 (inactive),-0.724,1.09,-0.0622 (inactive),-0.226,-0.83 (inactive),0.291 (inactive),0.0368 (inactive),0.462 (inactive),0.288 (inactive),1.1 (inactive),-0.341 (inactive),0.327,-0.161
CCOC(=O)[C@H](Cc1ccccc1)NC(=O)CCC1CC(OC(=O)NCc2ccc3c(c2)OCO3)CC2(CCCC(COC(=O)NCCc3ccccc3OC)O2)O1 (stereo not given in full),-1.24,-0.399,-0.519,-0.271,-0.502,-0.778,-0.877 (inactive),0.444,0.00939,0.124 (inactive),-0.23,0.911 (inactive),-0.32 (inactive),0.0964 (inactive),0.426 (inactive),0.824 (inactive),-0.0754 (inactive),-0.731 (inactive),0.0481,-0.024
CC(C)CON=C1C[C@@H](O)[C@@H](O)[C@@H]2[C@@H]3C(=O)N(c4cccc(Oc5ccccc5)c4)C(=O)[C@@H]3CC[C@@H]12,1.52,0.797,0.626,-0.779,0.0135,0.291,0.411 (inactive),0.615,-1.78,-0.908 (inactive),-0.271,-1.81 (inactive),-1.5 (inactive),-1.71 (inactive),0.659 (inactive),-1.86 (inactive),-0.321 (inactive),-0.791 (inactive),-0.0778,0.125
CC(C)CON=C1C[C@@H](O)[C@@H](O)[C@@H]2[C@@H]3C(=O)N(C[C@@H]4CCCO4)C(=O)[C@@H]3CC[C@@H]12,0.18,-0.149,-0.622,-0.61,-0.923,-0.49,0.977 (inactive),-0.258,-0.0595,0.266 (inactive),-0.192,0.526 (inactive),0.22 (inactive),-0.223 (inactive),0.152 (inactive),-0.541 (inactive),0.276 (inactive),0.663 (inactive),1.15,-0.266
CO[C@@H]1COC(=O)CC=C[C@@H](C)[C@H](OC)COC(=O)[C@@H](C)COC(=O)CC=C[C@H]1C,0.865,-0.159,1.48,0.397,-0.802,1.11,-0.661 (inactive),0.338,0.253,0.134 (inactive),0.225,-0.621 (inactive),0.586 (inactive),0.577 (inactive),-0.225 (inactive),0.401 (inactive),0.666 (inactive),0.733 (inactive),0.151,-0.0264
O=C1CCCC=C1C(O)CCCCBr (stereo not given),-1.75,0.593,-4.6,-3.52,-3.71,-0.504,0.482 (inactive),-0.967,-3.04,-2.06 (inactive),-1.4,-17.6 (active),-8.08 (active),-1.39 (inactive),1.43 (inactive),-2.66 (inactive),0.48 (inactive),0.557 (inactive),-4.3,-0.193
COCCNC(=O)OCC1CCCC2(CC(OC(=O)NCc3ccc4c(c3)OCO4)CC(CCC(=O)N[C@@H](C)C(=O)OC)O2)O1 (stereo not given in full),0.122,-0.0741,-1.29,0.463,-2.51,-0.802,-0.628 (inactive),0.934,-0.318,1.66 (inactive),0.752,-0.433 (inactive),-0.0741 (inactive),0.209 (inactive),-0.282 (inactive),0.715 (inactive),0.311 (inactive),-0.49 (inactive),0.528,-0.173
